# Results filed as inconclusive are left out. Activity calls are given as the source filed them. The call rests on the fitted dose curve; in most records, active means well fitted cell-killing curve with a large enough effect in the repeat runs; inconclusive means weak or mixed curves, or effect the other way; inactive means flat fitted curve, though single readings scatter.
# Assay: qHTS assay to identify small molecule antagonists of the estrogen receptor alpha (ER-alpha) signaling pathway using the BG1 cell line in the presence of 0.1 nM 17-beta-estradiol - cell viability counter screen (AID 1259241); further: nearly all actives have a fitted effect of over 40% in size
# Settings: VM7Luc4E2 (BG1) viability, CellTiter-Fluor protease, 22 h, 0.1 nM estradiol agonist added; series mostly up to 92.4 µM; activity change, negative = cytotoxicity: at the top concentration
# From the text: National Center for Advancing Translational Sciences [NCATS]
# NIH Chemical Genomics Center [NCGC]
# U.S. Environmental Protection Agency [EPA]
# National Institutes of Environmental Health Sciences [NIEHS]
# National Toxicology Program [NTP]
# U.S. Food and Drug Administration [FDA]
# Estrogen receptor (ER), a member of the nuclear hormone receptor plays an important role in development, metabolic homeostasis and reproduction. Two subtypes of ER, ER-alpha and ER-beta, have similar expression patterns with some uniqueness in both types. Endocrine disrupting chemicals (EDCs) and their interactions with steroid hormone receptors like ER causes disruption of normal endocrine function. Therefore, it is important to understand the effect of environmental chemicals in ER signaling pathway. For identifying ER antagonists, VM7Luc4E2 cell line was used to screen against Tox21 compound libraries.
# VM7Luc4E2 cell line (provided by Denison MS, University of California) endogenously express full-length ER-alpha and is stably transfected with a plasmid containing four estrogen responsive elements (ERE) upstream of a luciferase reporter gene. The current screening for identification of ER-alpha inhibitors against Tox21 compound libraries used lower concentration (0.1 nM) of 17beta-Estradiol as a stimulator. The cytotoxicity of the Tox21 compound libraries against VM7Luc4E2 cell line was tested by measuring live-cell protease activity using CellTiter-Fluor assay in the same wells.
# Tox21 Assay Protocol Summary:
# VM7Luc4E2 cells were cultured in phenol red free assay medium containing 10% charcoal stripped FBS for 5 days prior to the assay. The cells were dispensed at 4,000 cells/well in 4 uL of assay medium into white wall/solid-bottom 1536-well plates (Corning Life Sciences, Corning, NY) using a Multidrop Combi (ThermoFisher Scientific, Waltham, MA) dispenser. After the assay plates were incubated at 37C and 5% CO2 for 24 hr, 23 nL of compounds dissolved in DMSO, positive controls or DMSO only was transferred to the assay plates by a Pintool station (Kalypsys, San Diego, CA). The transfer of compounds was followed by the addition of 1 uL of 0.1 nM (final concentration) agonist (17beta-Estradiol)/assay medium using a Flying Reagent Dispenser (FRD, Aurora Discovery, San Diego, CA). The plates were incubated at 37C and 5% CO2 for 22 hr. For cytotoxicity assay, 1 uL of CellTiter-Fluor reagent (Promega Corporation, Madison, WI) was added to each well using the FRD and after 30 min incubation at 37C and 5% CO2, The fluorescence intensity was measured using ViewLux plate reader (PerkinElmer, Shelton, CT).
# On the % scale 0 is the no-effect control and ±100 the full control effect.
row,Structure (SMILES),"activity change, negative = cytotoxicity"
1,N#CCNCC#N,2.66% (inactive)
2,CCN(Cc1ccc(Cl)nc1)/C(=C/[N+](=O)[O-])NC,-0.153% [at 42.5 µM] (inactive)
3,CCCCc1ccc(O)cc1,3.02% (inactive)
4,CC1CCCCC1NC(=O)Nc1ccccc1 (stereo not given),-26.3% (inactive)
5,CCOC(=O)CP(=O)(OCC)OCC,1.19% (inactive)
6,Nc1ccccc1Cl,2.87% (inactive)
7,ClCC(Cl)Cl,3.68% (inactive)
8,COP(=S)(OC)Oc1ccc(S(N)(=O)=O)cc1,1.58% [at 42.5 µM] (inactive)
9,NC1=NC(=O)C(c2ccccc2)O1 (stereo not given),6.01% [at 42.5 µM] (inactive)
10,CC1=NNC(=O)N(/N=C/c2cccnc2)C1,4.78% (inactive)
11,CCCSC(=O)Cl,5.19% (inactive)
12,CN1CCC(N(Cc2ccccc2)c2ccccc2)CC1,-0.833% [at 42.5 µM] (inactive)
13,COc1cc(OC)nc(Oc2cccc(Oc3nc(OC)cc(OC)n3)c2C(=O)O)n1,-2.89% (inactive)
14,Cc1ncsc1CCCl,5.64% [at 42.5 µM] (inactive)
15,CCCCOC(=O)c1ccccc1N,9.37% (inactive)
16,O=NN1CCCCC1,-12.1% (inactive)
17,CC(CCc1ccccc1)NC(C)C(O)c1ccc(O)cc1 (stereo not given),-22.7% [at 42.5 µM] (inactive)
18,CNC(=O)Oc1cccc(C(C)C)c1,-0.431% (inactive)
19,CSc1ccc(C(=O)C(C)(C)N2CCOCC2)cc1,-0.711% (inactive)
20,O=C(Oc1ccc(Br)cc1)N1CCN2CCC1CC2,-0.486% (inactive)

row,Structure (SMILES),"activity change, negative = cytotoxicity"
1,CNC(=O)Oc1ccccc1C1OCCO1,-0.134% (inactive)
2,O=C1CN2CCOC2(c2ccccc2Cl)c2cc(Cl)ccc2N1 (stereo not given),-3.32% [at 42.5 µM] (inactive)
3,CCCCOP(=O)(O)OCCCC,2.31% (inactive)
4,C[N+](C)=CCl,1.6% (inactive)
5,c1coc(-c2nc3ccccc3[nH]2)c1,0.665% (inactive)
6,CC1(C)COP(Oc2ccccc2)OC1,-8.89% (inactive)
7,CCOC(=O)N(C)C(=O)CSP(=S)(OCC)OCC,3.15% (inactive)
8,CCc1cc2c(s1)-n1c(C)nnc1CN=C2c1ccccc1Cl,3.54% [at 42.5 µM] (inactive)
9,CCC1(c2ccccc2)C(=O)N=C(O)NC1=O (stereo not given),-0.405% (inactive)
10,CC(C(=O)c1ccccc1)N(C)C (stereo not given),4.83% [at 42.5 µM] (inactive)
11,Nc1cnn(-c2ccccc2)c(=O)c1Cl,-4.01% (inactive)
12,N#Cc1ccncc1,-8.44% (inactive)
13,CC(C)COP(=O)(OCC(C)C)OCC(C)C,-4.51% (inactive)
14,O=C(O)c1cccc(Cl)c1,-14.1% (inactive)
15,COC(=O)c1ccccc1S(=O)(=O)NC(=O)Nc1nc(C)cc(C)n1,1.92% (inactive)
16,CC1=C(C(=O)Nc2ccccc2)S(=O)(=O)CCO1,-24.3% (inactive)
17,O=C(NCO)NCO,-0.201% (inactive)
18,CC(=O)[C@H]1CC[C@H]2[C@@H]3CC[C@H]4C[C@H](O)CC[C@]4(C)[C@H]3C(=O)C[C@]12C,-0.026% [at 42.5 µM] (inactive)
19,O=C(N[C@H]1CN2CCC1CC2)c1cc2ccoc2cn1,-2.28% (inactive)
20,CC(C)(C)OC(=O)c1ncn2c1[C@@H]1CCCN1C(=O)c1c(Br)cccc1-2,-0.0407% [at 42.5 µM] (inactive)

# From PubChem BioAssay (Tox21)
